Assay results taken from PubChem BioAssay (NCI).
The panel holds about 83,000 compounds, 20% with a hit somewhere; the sample as a whole holds those more often.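 Treatment: one concentration, 48 hours, 96-well format. Scoring: percent growth, with anything below 10 considered active.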 Unmarked numbers belong to inactive results. The source made the active and inactive calls.

test system: SNB-19 CNS; assay: NCI-60 one-dose screen, 48 h (100 = growth as untreated, 0 = no growth, -100 = all killed); conditions: 10 µM unless noted
Method: Growth inhibition of the SNB-19 human tumor cell line is measured as a screen for anti-cancer activity. Cells are grown in 96 well plates and exposed to the test compound for 48 hours. Compounds are tested at a single concentration, which is 10^-5 M for most compounds. The reported endpoint is percent growth (GI% or GIPRCNT), where numbers from 0 - 100% represent growth inhibition, and numbers from -100% - 0 represent cell death. For example, a value of 40 represents 60% growth inhibition. A value of 0 means no net growth occurred over the course of the experiment. A value of -40 indicates 40% of cells at the beginning of the experiment died by the end of the experiment. A value of -100 means all cells are dead at the end of the experiment.
NCI-60 Human Tumor Cell Lines Screen was performed using the standard one-dose NCI protocol, which is described in more detail at https://dtp.cancer.gov/discovery_development/nci-60/default.htm.
Compounds with GIPRCNT values below 10 were considered active. Activity score was based on GIPRCNT using the following formula: […]
Score is 0 for GIPRCNT values of 100 or above, 50 for GIPRCNT values of 0, and 100 for GIPRCNT values of -100.

SMILES | growth
O=C(O)CNC(=O)CN1C(=O)c2ccccc2C1=O | 108%
COc1ccc(C(=O)/C=C/c2cn(Cc3ccc(Cl)cc3)c3ccccc23)cc1 | 82.4%
CC(=O)OCC(=O)[C@@]1(O)CC[C@H]2[C@@H]3CC(=C(Br)Br)C4=CC(=O)CC[C@]4(C)[C@H]3C(=O)C[C@@]21C | 92.6%
Cc1nn(-c2ccccc2)c(N2CCOCC2)c1/C=N/N=c1\sc2ccccc2n1C | 87.3%
Cn1ncc2c(Nc3ccccc3Cl)nc(Cl)nc21 | 114%
Nc1ncc(C#Cc2cncc(NC(=O)c3cccc(C(F)(F)F)c3)c2)c2cccnc12 | 94.9%
Cn1c(COC(=O)NCCc2ccccn2)nc2c(N3CCOCC3)nc(Cl)nc21 | 60.6%
CCOC(=O)c1c(O)cc(-c2ccccc2)cc1-c1sc(N(C)Cc2ccccc2)nc1Cl | 101%
Clc1cc(Cl)cc(N2N=C(c3cccc(Nc4ccncc4)c3)CC2c2ccccc2)c1 (stereo not given) | 88.9%
Clc1cc(Cl)cc(N2N=C(c3cccc(Nc4ccncc4)c3)CC2c2ccc3c(c2)OCO3)c1 (stereo not given) | 81.9%
COc1cc(-c2nc3sccn3c2-c2ccnc(NCCNS(=O)(=O)c3ccc(F)cc3)n2)ccc1F | 35.7%
CCc1c(Nc2ccc(C)cc2)[nH]c(N)nc1=S | 98.3%
O=C(CN1CCOCC1)Nc1ccc2ncnc(Nc3ccc(OCc4cccc(F)c4)c(Cl)c3)c2c1 | 72.2%
NC(=S)N/N=C(\c1ccc(Cl)cc1)C1CC1 | 104%
O=C1NC(=S)NC(=O)C1=Cc1cn(Cc2ccccn2)c2ccccc12 | 53.4%
CN1CCN(C(=O)[C@]2(C)CC[C@]3(C)CC[C@]4(C)C(=CC(=O)[C@@H]5[C@@]6(C)CCC(=O)NC(C)(C)[C@@H]6CC[C@]54C)[C@@H]3C2)CC1 | 97.8%
COc1ccc(-c2nc(N/N=C/c3cccc(Br)c3)nc(N3CCOCC3)c2C#N)cc1 | 93.4%
Cc1c2c(cc[n+]1Cc1ccccc1)c1ccc(OCC3CCCCC3)cc1n2CC1CCCCC1 | -90.7% (active)
CCCCc1ccc(Nc2nnc(SCC(=O)NC(=O)NCC)s2)cc1 | 119%
CC(C)NC(=O)N1C(=O)CCC1NNC(=O)c1ccc([N+](=O)[O-])cc1 (stereo not given) | 107%

SMILES | growth
N#Cc1ccc(-c2ccc3c(c2)NC(=O)/C3=C\c2ccc[nH]2)cc1 | 99.3%
COc1ccc2c(/C=C3/C(=O)NC(=S)NC3C)cc(=O)oc2c1 (stereo not given) | 102%
Cc1ccc(Nc2cc(=S)nc(N)[nH]2)cc1C | 90.1%
Cc1n[nH]c(C)c1-c1c(C)n[nH]c1C | 28.3%
C[C@H]1[C@H](C)CC[C@]2(CO)CC[C@]3(C)C(=CC[C@@H]4[C@@]5(C)Cc6c([nH]c7ccccc67)C(C)(C)[C@@H]5CC[C@]43C)[C@H]12 | 80.8%
COc1ccc(/C=N/NC(=O)c2cccc3cc[nH]c23)cc1O | 39.7%
COc1ccc(C(=O)c2cc3c(N)c(C(=O)Nc4ccc(Cl)cc4)sc3nc2C)cc1 | 67%
COc1ccc(NS(=O)(=O)c2ccc(C)cc2)c([N+](=O)[O-])c1 | 102%
COc1c(Cl)cc(Cl)c2ccc(C=C3C(=O)N(C)C(=O)N(C)C3=O)nc12 | 92%
COc1cc2nc(-c3ccc(C(F)(F)F)cc3)cc(OCCCN3CCC(O)CC3)c2cc1OC | 62%
CCNC(=O)c1[nH]cc(-c2ccc(OC)cc2)c1-c1cc(OC)cc(OC)c1 | 84%
COc1cc(C2CC(c3cccc(Nc4ccncc4)c3)=NN2c2ccccc2)cc(OC)c1OC (stereo not given) | 68.1%
COc1ccc2c(c1)OC13Oc4cc(OC)ccc4C=C1CCCC3=C2 | 54.7%
CCCC/C(=N\N=C(N)N)c1ccc(F)cc1 | 41.6%
CCCN=C(N)c1ccc(NC(=O)c2ccc(C(=O)Nc3ccc(C(N)=NCCC)cc3)cc2)cc1 | 105%
COc1ccc2c(c1)c(CC(=O)NCCOCCOCC(=O)Nc1ccc(OC)c(C(N)=O)c1O)c(C)n2C(=O)c1ccc(Cl)cc1 | 106%
O=C(Nc1ccc(F)cc1)c1c(NC(=O)C(F)(F)F)sc2c1CCCCC2 | 13.3%
[2H]C1([2H])NC([2H])([2H])C([2H])([2H])N(c2ccc(Nc3ncc4cc(C(=O)N(C)C)n(C5CCCC5)c4n3)nc2)C1([2H])[2H] | 64.3%
O=C(Nc1nc(-c2ccccc2Cl)cs1)c1cc(-c2ccccc2)nc2ccc(Cl)cc12 | 80.6%
O=C(N/N=C/c1cccc(O)c1)c1ccccc1Nc1cccc(C(F)(F)F)c1 | 88.1%
